This passage reports AC50 and outcome results from PubChem BioAssay (EPA / NIEHS).

The term AC50 denotes the midpoint of the concentration-response curve, whichever way the signal moves.

“And” between values parts separate entries of the source, which are not always exact repeats. Equal entries are not always repeated. The source made the active and inactive calls. Rule for the calls: active = hit-call score of the fitted dose curve at least 0.9, where 1 is the maximum; inactive = score below 0.9.

The nature of the test: ATG_PXRE_CIS: Attagene CIS-FACTORIAL HepG2 Assay for human Pregnane X Receptor Element (PXRE) (AID 2282957). The note with it: HepG2 Attagene CIS-FACTORIAL PXRE reporter, mRNA; actives raise or lower the signal. The method, boiled down:
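Bidirectional activity, baselined to DMSO, derived from reporter mRNA fluorescence (RT-PCR plus capillary electrophoresis) in HepG2 cells bearing cis-promoter reporter units, 24 h exposure.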
For `N#Cc1cc(Br)c(O)c(Br)c1`, the AC50 is 18.4 µM (active).
On the same count and under the same terms, for `Cc1c(F)c(F)c(COC(=O)C2C(/C=C(\Cl)C(F)(F)F)C2(C)C)c(F)c1F` (stereo not drawn) the value was 13.8 µM (active).
Consider `O=C(O)COc1nc(Cl)c(Cl)cc1Cl`, for which the AC50 is 59.9 µM (active).
The same measure, in the same setting: with `COc1cnc(OC)n2nc(NS(=O)(=O)c3c(OCC(F)F)cccc3C(F)(F)F)nc12` the figure was 22 µM (active) and 16.4 µM (active).
Regarding `O=C(O)c1nc(Cl)ccc1Cl`, the compound was called inactive.
As to `CCOC(=O)C(Cl)Cc1cc(-n2nc(C)n(C(F)F)c2=O)c(F)cc1Cl` (stereo not drawn), the AC50 is 39.8 µM (active).
As for `CNC(=O)ON=CC(C)(C)SC`, the call was inactive.
Take `CCNc1nc(Cl)nc(NCC)n1`: the AC50 is 32.7 µM (active).
Same read-out and setting: for `N#CC(CCc1ccc(Cl)cc1)(Cn1cncn1)c1ccccc1` (stereo not drawn) the value was 1.5 µM (active); for `CCOP(=S)(OCC)SCn1c(=O)oc2cc(Cl)ccc21`, 2.21 µM (active).
Turning to `CS/C(C)=N/OC(=O)N(C)SN(C)C(=O)O/N=C(\C)SC`, the result was inactive.
On the same count and under the same terms, for `Fc1ccc(Oc2ccnc3cc(Cl)cc(Cl)c23)cc1` the value was “inactive”.
`CCON=C(CC)C1=C(O)CC(c2c(C)cc(C)cc2C)CC1=O` (stereo not drawn): the concentration at half-maximal activity (AC50) was 34.9 µM (active).
As to `Cc1ccc(-c2c(Cl)nc(C#N)n2S(=O)(=O)N(C)C)cc1`, the AC50 is 3.08 µM (active).
Same read-out and setting: for `CC(Oc1ccc(Cl)cc1Cl)C(=O)O` (stereo not drawn) the value was 79.7 µM (active); for `CCOc1cc(Oc2ccc(C(F)(F)F)cc2Cl)ccc1[N+](=O)[O-]`, 8.64 µM (active); for `CCNc1nc(Cl)nc(NC(C)C)n1`, 27.4 µM (active) [middle of 4 runs].
`COC(=O)C(C)Oc1ccc(Oc2ccc(Cl)cc2Cl)cc1` (stereo not drawn): the AC50 is 23 µM (active) and 16.9 µM (active) and 22 µM (active).
